Common to all, as to test: glycan array binding signal (z-score within array); higher = stronger binding
Common to all, as to details: glycan notation: IUPAC condensed, linker removed

One experiment addresses Glc(a1-4)Glc. The method, boiled down:
(§1)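 Columns mapping to the same glycan were averaged after glycan names were converted to IUPAC-condensed notation. The data come from 3228 arrays in the Consortium for Functional Glycomics database, limited to those with an available protein sequence. Binding is reported as a within-array Z-score averaged across arrays of one protein sequence and across linkers.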

In another experiment the target is Glc(a1-6)Glc. The method, boiled down: as §1
For experiment [1], the target named is Glc(b1-2)Glc(b1-2)Glc(b1-2)Glc(b1-2)Glc. The method, boiled down: as §1
Experiment [2] has as its target Glc(b1-3)Glc(b1-3)Glc(b1-3)Glc(b1-3)Glc. Summed up:
as §1

Experiment [3] addresses Glc(b1-3)Glc(b1-3)Glc(b1-3)Glc(b1-3)Glc(b1-3)Glc(b1-3)Glc(b1-3)Glc(b1-3)Glc(b1-3)Glc(b1-3)Glc. The method, boiled down: as §1
Experiment [4] has as its target Glc(b1-3)Glc(b1-3)Glc(b1-3)Glc(b1-3)Glc(b1-3)Glc(b1-3)Glc(b1-3)Glc(b1-3)Glc(b1-3)Glc(b1-3)Glc(b1-3)Glc. Summed up:
as §1

Experiment [5] has as its target Glc(b1-3)Glc(b1-3)Glc(b1-3)Glc(b1-3)Glc(b1-3)Glc(b1-3)Glc(b1-3)Glc(b1-3)Glc(b1-3)Glc(b1-3)Glc(b1-3)Glc(b1-3)Glc. Summed up: as §1
In experiment [6] the target is Glc(b1-3)Glc(b1-3)Glc(b1-3)Glc(b1-3)Glc(b1-3)Glc(b1-3)Glc(b1-3)[Glc(b1-6)]Glc(b1-3)Glc. Summed up:
as §1

The target in experiment [7] is Glc(b1-4)Glc(b1-4)Glc(b1-4)Glc(b1-4)Glc(b1-4)Glc(b1-4)Glc(b1-4)Glc(b1-4)Glc. Summed up:
as §1

Experiment [8] has as its target Glc(b1-6)Glc(b1-6)Glc(b1-6)Glc(b1-6)Glc(b1-6)Glc(b1-6)Glc(b1-6)Glc. The method, boiled down:
as §1

Experiment [9] deals with Glc(b1-6)Glc(b1-6)Glc(b1-6)Glc(b1-6)Glc(b1-6)Glc(b1-6)Glc(b1-6)Glc(b1-6)Glc. The method, boiled down: as §1
Experiment [10] deals with Man(b1-4)Man(b1-4)Man(b1-4)Man. Summed up: as §1
Experiment [11] concerns the target Glc(a1-2)Glc(a1-2)Glc(a1-2)Glc(a1-2)Glc. The method, boiled down: as §1
In experiment [12] the target is Glc(b1-2)Glc(b1-2)Glc(b1-2)Glc(b1-2)Glc(b1-2)Glc. The method, boiled down: as §1
The target in experiment [13] is Glc(a1-6)Glc(a1-6)Glc(a1-6)Glc(a1-6)Glc(a1-6)Glc(a1-6)Glc(a1-6)Glc. Summed up:
as §1

Experiment [14] has as its target Glc(b1-2)Glc(b1-2)Glc(b1-2)Glc(b1-2)Glc(b1-2)Glc(b1-2)Glc(b1-2)Glc. Summed up: as §1
Experiment [15] has as its target Glc(b1-2)Glc(b1-2)Glc(b1-2)Glc(b1-2)Glc(b1-2)Glc(b1-2)Glc(b1-2)Glc(b1-2)Glc(b1-2)Glc(b1-2)Glc. The method, boiled down: as §1
Experiment [16] concerns the target Glc(b1-2)Glc(b1-2)Glc(b1-2)Glc(b1-2)Glc(b1-2)Glc(b1-2)Glc(b1-2)Glc(b1-2)Glc(b1-2)Glc(b1-2)Glc(b1-2)Glc(b1-2)Glc. Summed up:
as §1

Experiment [17] has as its target Glc(b1-3)Glc(b1-3)Glc(b1-3)[Glc(b1-6)]Glc(b1-3)Glc(b1-3)Glc(b1-3)Glc(b1-3)[Glc(b1-6)]Glc(b1-3)Glc. The method, boiled down: as §1
A further experiment has as its target Glc(b1-3)Glc(b1-4)Glc. The method, boiled down:
as §1

The target of experiment [18] is Glc(b1-6)Glc(b1-6)Glc(b1-6)Glc(b1-6)Glc(b1-6)Glc(b1-6)Glc(b1-6)Glc(b1-6)Glc(b1-6)Glc(b1-6)Glc. Summed up: as §1
In experiment [19] the target is Glc(a1-3)Glc(a1-3)Man(a1-2)Man(a1-2)Man(a1-3)[Man(a1-3)[Man(a1-6)]Man(a1-6)]Man(b1-4)GlcNAc. The method, boiled down:
as §1

The target in experiment [20] is Glc(a1-4)Glc(a1-4)Glc(a1-4)Glc(a1-4)Glc. Summed up:
as §1

Experiment [21] deals with Glc(a1-4)Glc(a1-4)Glc(a1-4)Glc(a1-4)Glc(a1-4)Glc(a1-4)Glc. The method, boiled down:
as §1

The target in experiment [22] is Glc(b1-3)Glc(b1-3)Glc(b1-3)Glc. Summed up:
as §1

The target of a further experiment is Glc(b1-4)Glc(b1-4)Glc. The method, boiled down:
as §1

Many of the other results were omitted from the sample, so the strongest signals are more common in it than they were.

B1: Dectin-1 (Homo sapiens), Q9BXN2 (protein)
chain: TMAIWRSNSGSNTLENGYFLSRNKENHSQPTQSSLEDSVTPTKAVKTTGVLSSPCPPNWIIYEKSCYLFSMSLNSWDGSKRQCWQLGSNLLKIDSSNELGFIVKQVSSQPDNSFWIGLSRPQTEVPWLWEDGSTFSSNLFQIRTTATQENPSPNCVWIHVSVIYDQLCSVPSYSICEKKFSM
As to B1, the “glycan array binding signal (z-score)” value with Glc(a1-4)Glc is -0.145; in the experiment with Glc(a1-6)Glc, -0.145; in [1] it was -0.145; in experiment [2], -0.145; in [3] it was 0.976; in experiment [4] it was 5. The “glycan array binding signal (z-score)” value in [5] is 9.53; in experiment [6], -0.145; in [7], -0.145; in [8] it was -0.145; in experiment [9], -0.145; in [10], -0.082.

B2: DC-SIGN (Homo sapiens), Q9NNX6 (protein)
chain: QVSKVPSSISQEQSRQDAIYQNLTQLKAAVGELSEKSKLQEIYQELTQLKAAVGELPEKSKLQEIYQELTRLKAAVGELPEKSKLQEIYQELTWLKAAVGELPEKSKMQEIYQELTRLKAAVGELPEKSKQQEIYQELTRLKAAVGELPEKSKQQEIYQELTRLKAAVGELPEKSKQQEIYQELTQLKAAVERLCHPCPWEWTFFQGNCYFMSNSQRNWHDSITACKEVGAQLVVIKSAEEQNFLQLQSSRSNRFTWMGLSDLNQEGTWQWVDGSPLLPSFKQYWNRGEPNNVGEEDCAEFSGNGWNDDKCNLAKFWICKKSAASCSRDEEQFLSPAPATPNPPPA
Turning to B2, the results for the “glycan array binding signal (z-score)” value in experiment [11] and in experiment [12] were -0.838 and 2.48, respectively.

B3: Dectin-1 (Mus musculus), Q6QLQ4 (protein)
chain: EYGHNSGRNPEEKDNFLSRNKENHKPTESSLDEKVAPSKASQTTGGFSQPCLPNWIMHGKSCYLFSFSGNSWYGSKRHCSQLGAHLLKIDNSKEFEFIESQTSSHRINAFWIGLSRNQSEGPWFWEDGSAFFPNSFQVRNTAPQESLLHNCVWIHGSEVYNQICNTSSYSICEKEL
Turning to B3, the “glycan array binding signal (z-score)” value in experiment [13] is -0.161; in [14], -0.206; in experiment [15], -0.206; in [16] it was -0.182; in experiment [3] it was 0.83; in experiment [4], 5.77. The “glycan array binding signal (z-score)” value in experiment [5] was 6.71; in experiment [17], -0.182; in the experiment with Glc(b1-3)Glc(b1-4)Glc, -0.182; in experiment [18], -0.13; in [10], -0.038.

B4: Malectin (Homo sapiens), Q14165 (protein)
chain: MLGAWAVEGTAVALLRLLLLLLPPAIRGPGLGVAGVAGAAGAGLPESVIWAVNAGGEAHVDVHGIHFRKDPLEGRVGRASDYGMKLPILRSNPEDQILYQTERYNEETFGYEVPIKEEGDYVLVLKFAEVYFAQSQQKVFDVRLNGHVVVKDLDIFDRVGHSTAHDEIIPMSIRKGKLSVQGEVSTFTGKLYIEFVKGYYDNPKVCALYIMAGTVDDVPKLQPHPGLEKKEEEEEEEEYDEGSNLKKQTNKNRVQSGPRTPNPYASDNSSLMFPILVAFGVFIPTLFCLCRL
B4: the “glycan array binding signal (z-score)” value in [19] is 5.02; in [20], -0.172; in experiment [21] it was -0.012; in experiment [22], -0.337; in the experiment with Glc(b1-4)Glc(b1-4)Glc, -0.412.

The record behind these values is the supplement of paper PMC8728848.
